From PubChem BioAssay (NCATS)
Results filed as inconclusive are left out. A call without a number means that no potency is given here. The source made the active and inactive calls. The call rests on the fitted dose curve; in most records, active means well fitted cell-killing curve with a large enough effect; inconclusive means small, poorly fitted or top-dose-only effect; inactive means flat fitted curve, though single readings scatter.

test: qHTS of pediatric cancer cell lines to identify multiple opportunities for drug repurposing: Primary screen for TC32 cells (AID 1347089); conditions: TC32 Ewing sarcoma viability, CellTiter-Glo luminescence, 48 h; series mostly up to 45.8 µM; further: nearly all actives have a fitted effect of over 60% in size
Outline: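 Measured quantity: luminescence from CellTiter-Glo, reflecting metabolically active TC32 cells following 48 h of compound. Curves came straight from multi-point titrations, with 8 or 11 points in primary and 11 in confirmatory screening.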
Potency means the concentration at half of the fitted maximal effect.

Row | Structure (SMILES) | Potency
1 | CC(=CC(=O)Nc1ccccc1C(=O)O)c1ccc2ccccc2c1 | inactive
2 | C[C@H](NC(=O)[C@@H](O)c1cc(F)cc(F)c1)C(=O)N[C@@H]1C(=O)N(C)c2ccccc2-c2ccccc21 | inactive
3 | O=C1NCCc2[nH]c(-c3ccncc3)cc21 | 11700 nM (active)
4 | Cc1noc(-c2ccc(CSCCC(=O)O)cc2)c1NC(=O)OC(C)c1ccccc1Cl (stereo unspecified) | inactive
5 | CC[C@H]1OC(=O)[C@H](C)[C@@H](O[C@H]2C[C@@](C)(OC)[C@@H](O)[C@H](C)O2)[C@H](C)[C@@H](O[C@@H]2O[C@H](C)C[C@H](N(C)C)[C@@H]2O)[C@](C)(OC)C[C@@H](C)C(=O)[C@H](C)[C@@H](O)[C@]1(C)O | inactive
6 | COc1cccc2c1C(=O)c1c(O)c3c(c(O)c1C2=O)C[C@@](O)(C(=O)CO)C[C@@H]3O[C@H]1C[C@H](N)[C@@H](O)[C@H](C)O1 | 658 nM (active)
7 | CC(C)Oc1ccc(C(=O)N[C@H](CNC(=O)CN(C)C)Cc2ccc(-c3cn4cccc([C@H](C)O)c4n3)cc2)cc1Cl | 370 nM (active)
8 | N#Cc1cc(NC(=O)Nc2nnc(-c3ccncc3)s2)ccc1-c1cn[nH]c1 | inactive

test: qHTS of pediatric cancer cell lines to identify multiple opportunities for drug repurposing: Primary screen for DAOY cells (AID 1347090); conditions: DAOY medulloblastoma viability, CellTiter-Glo luminescence, 48 h; series mostly up to 46 µM; further: nearly all actives have a fitted effect of over 55% in size
Outline: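 Eight- or eleven-point concentration series, 48 h treatment at 37 degrees C in growth media; readout CellTiter-Glo luminescence. Potency and efficacy were taken from the concentration-response curves.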

Row | Structure (SMILES) | Potency | activity change, negative = cytotoxic
9 | CCCCCCCCCCCCCCCC(=O)OC[C@@H](NC(=O)C(Cl)Cl)[C@H](O)c1ccc([N+](=O)[O-])cc1 | inactive | –
10 | Cn1cc(C[C@@H](N)C(=O)O)c2ccccc21 | inactive | –
11 | Cc1cc(-c2nnc3n2CCCCC3)c(C)n1-c1ccccc1 | inactive | –
12 | O=[N+]([O-])c1cn2c(n1)OC[C@@H](OCc1ccc(OC(F)(F)F)cc1)C2 | inactive | –
13 | N[C@H]1CN(c2c(F)cc3c(=O)c(C(=O)O)cn(C4C[C@@H]4F)c3c2Cl)CC12CC2 (stereo partly specified) | inactive | –
14 | C=CC1=C(C(=O)O)N2C(=O)[C@@H](NC(=O)C(=NO)c3csc(N)n3)[C@H]2SC1 | inactive | –
15 | C[C@H]1COc2c(N3CCN(C)CC3)c(F)cc3c(=O)c(C(=O)O)cn1c23 | inactive | –
16 | C=CCNC1=C2C[C@@H](C)C[C@H](OC)[C@@H](O)[C@@H](C)C=C(C)[C@H](OC(N)=O)[C@@H](OC)C=CC=C(C)C(=O)NC(=CC1=O)C2=O | 2960 nM (active) | –
17 | COC(=O)[C@H](CCCN=C(N)N)NS(=O)(=O)c1ccc(C)cc1 | inactive | –
18 | CCCNS(=O)(=O)Nc1ncnc(OCCOc2ncc(Br)cn2)c1-c1ccc(Br)cc1 | inactive | –
19 | CCN1CCN(C(=O)N[C@H](C(=O)N[C@@H]2C(=O)N3C(C(=O)O)=C(CSc4nnnn4C)CS[C@@H]23)c2ccc(O)cc2)C(=O)C1=O | – | 8.24% [at 9.22 µM] (inactive)
20 | Cn1c(Nc2ccc(C(F)(F)F)cc2)nc2cc(Oc3ccnc(-c4ncc(C(F)(F)F)[nH]4)c3)ccc21 | 18700 nM (active) | –
21 | CC(C)(O)[C@H]1CC[C@@](C)([C@H]2[C@@H](O)C[C@@]3(C)[C@@H]4C[C@H](O[C@@H]5O[C@H](CO)[C@@H](O)[C@H](O)[C@@H]5O)[C@H]5C(C)(C)[C@@H](O[C@@H]6OC[C@@H](O)[C@H](O)[C@@H]6O)CC[C@@]56C[C@@]46CC[C@]23C)O1 | inactive | –
22 | CC(=O)O[C@H]1C[C@@H]2CC[C@H]3[C@H]4C[C@H]([N+]5(C)CCCCC5)[C@@H](OC(C)=O)[C@@]4(C)CC[C@@H]3[C@@]2(C)C[C@H]1[N+]1(C)CCCCC1 | inactive | –
23 | O=C1c2c(O)cccc2[C@@H]([C@@H]2O[C@H](CO)[C@@H](O)[C@H](O)[C@H]2O)c2cc(CO)cc(O)c21 | inactive | –
24 | Nc1nc(=O)n([C@H]2C[C@H](O)[C@@H](CO)O2)cc1F | inactive | –
25 | OCCNC1CCCc2c1[nH]c1ccc(-c3ccccc3)cc21 (stereo unspecified) | inactive | –
26 | C=C1C(=O)O[C@H]2[C@@H]1CCC(C)=CCC[C@@]1(C)O[C@@H]21 | 9350 nM (active) | –
27 | CC(C)(O)Cn1c(NC(=O)c2ccc(-c3cn[nH]c3)s2)nc2cc(CN3CCOCC3)ccc21 | 2350 nM (active) | –
28 | CC[C@H](CC[C@@H](C)[C@H]1CC[C@H]2[C@@H]3CC=C4C[C@@H](O)CC[C@]4(C)[C@@H]3CC[C@]12C)C(C)C | inactive | –
29 | CC(=O)OCC(=O)[C@@]12N=C(C)O[C@H]1C[C@H]1[C@@H]3CCC4=CC(=O)C=C[C@]4(C)[C@@H]3[C@@H](O)C[C@@]12C | inactive | –
30 | COC(=O)[C@@H]1[C@H]2C[C@@H]3c4[nH]c5ccccc5c4CCN3C[C@@H]2CC[C@@H]1O | inactive | –
31 | C[C@H]1C[C@H]2[C@@H]3CCC4=CC(=O)C=C[C@]4(C)[C@@H]3C(=O)C[C@]2(C)[C@@]1(O)C(=O)CO | inactive | –
